In PubChem BioAssay (Tox21):
Results filed as inconclusive are left out. Entries that show only a call come without a potency. Values without a mark were called inactive. The source made the active and inactive calls. Calls come from the whole dose curve; as a rule, active = well fitted inhibition curve with a large enough effect in the repeat runs; inconclusive = weak or mixed curves, or effect the other way; inactive = no such curve, though single readings can be large or run the other way.

test: qHTS assay to identify small molecule antagonists of the retinoic acid receptor (RAR) signaling pathway (AID 1159552; note: nearly all actives have a fitted effect of over 50% in size); conditions: C3RL4 RARE luciferase reporter, retinol-stimulated, 6 h; series mostly up to 92.4 µM
Text: National Center for Advancing Translational Sciences [NCATS]
NIH Chemical Genomics Center [NCGC]
U.S. Environmental Protection Agency [EPA]
National Institutes of Environmental Health Sciences [NIEHS]
National Toxicology Program [NTP]
U.S. Food and Drug Administration [FDA]
All-trans Retinoic acid (atRA) is the potent natural metabolite of retinol and plays an important role in normal embryonic development and maintenance of cellular phenotype in adult animals. atRA is the activating ligand for the retinoic acid receptors (RARs) which form heterodimers with retinoid X receptors (RXRs) on the retinoic acid response element (RARE). Through activation of the RAR/RXRs nuclear receptors, atRA regulates the transcription of a large number of protein-coding genes and regulatory RNAs. Intracellular levels of atRA are controlled by the retinol signaling pathway (RSP) that regulates the biosynthesis and catabolism of atRA to maintain physiological levels. Chemicals that interfere with the RSP can cause abnormal intracellular levels of atRA and therefore are potential developmental toxicants. To assess compounds for the potential adverse effect on embryonic development through interfering with retinol signaling, a cell-based RARE luciferase reporter gene assay was used. C3RL4 cell line (OARSA/CFSAN/FDA, Laurel, MD) was used to screen Tox21 10K compound library for identifying inhibitors of the RSP.
Tox21 Assay Protocol Summary:
C3RL4 cells were seeded at 1,000/well in 4 uL of assay medium into white solid 1,536-well tissue culture plates (Greiner Bio-One North America Inc. Monroe, NC) using a Multidrop Combi (Thermo Scientific, Waltham, MA) dispenser. After incubation at 37 C and 5% CO2 for an overnight, 23 nL of compounds dissolved in DMSO, positive control or DMSO only were transferred by a Pintool station (Kalypsys, San Diego, CA). One ul of 1 uM (final concentration) of Retinol was added right after the compound addition by using a Flying Reagent Dispenser (FRD) (Aurora Discovery, San Diego, CA). After 6 hr incubation at 37 C and 5% CO2, 5 uL of Amplite Luciferase reagent (AAT Bioquest Inc. Sunnyvale, CA) was added to each assay plate using an FRD. Luminescence was quantified on a ViewLux plate reader (PerkinElmer, Waltham, MA) after 30 min incubation at room temperature.
Potency is the fitted concentration of half-maximal effect.

Row | Structure (SMILES) | Potency | activity, negative = inhibition
1 | CC(=O)c1ccc([N+](=O)[O-])cc1 | inactive | 
2 | O=C(/C=C/c1ccc(O)c(O)c1)O[C@@H]1C[C@@](OC(=O)/C=C/c2ccc(O)c(O)c2)(C(=O)O)C[C@@H](O)[C@@H]1O | inactive | 
3 | CN(C)CCN1C(=O)c2ccccc2N(C)c2ccccc21 | inactive | 
4 | CC(=O)OCC[N+](C)(C)C | inactive | 
5 | Nc1nnc(-c2ccc([N+](=O)[O-])o2)o1 | inactive | 
6 | COc1cc(N)c(Cl)cc1C(=O)NC1CCN(CCCOc2ccc(F)cc2)CC1OC (stereo not given) | inactive | 
7 | CCCCCCC(C)(C)C(=O)O | inactive | 
8 | Cc1cc(C)c(N)cc1C | inactive | 
9 | CCOc1ccc(Cc2nccc3cc(OCC)c(OCC)cc23)cc1OCC | inactive | 
10 | CCn1cc(C(=O)O)c(=O)c2cc(F)c(N3CCNCC3)cc21 | inactive | 
11 | O=c1[nH]c2ccc(Cl)cc2o1 | inactive | 
12 | Cc1ccc2c(Br)cc(Br)c(O)c2n1 | inactive | 
13 | C[C@@]12CCC[C@H]1[C@@H]1CC[C@H]3C[C@@H](O)CC[C@]3(C)[C@H]1CC2 | inactive | 
14 | O=C(Cn1ccnc1[N+](=O)[O-])NCCO | inactive | 
15 | OC1(c2ccccc2)CCNCC1 | inactive | 
16 | CN1CC(=O)N2[C@H](c3ccc4c(c3)OCO4)c3[nH]c4ccccc4c3C[C@@H]2C1=O | inactive | 
17 | CN1CCCN=C1COC(=O)C(O)(c1ccccc1)C1CCCCC1 (stereo not given) | inactive | 
18 | CCOC(C)=O | inactive | 
19 | CC(CN(C)C)C(C)(O)Cc1ccc(Cl)cc1 (stereo not given) | inactive | 
20 | Oc1cc2c(cc1O)[C@H]1c3ccc(O)c(O)c3OC[C@@]1(O)C2 | inactive | 

Row | Structure (SMILES) | Potency | activity, negative = inhibition
21 | CCC(=O)OC | inactive | 
22 | O=C1NCCN1CCO | inactive | 
23 | CC1CC(OC(=O)C(O)c2ccccc2)CC(C)(C)N1C (stereo not given) | inactive | 
24 | OC[C@H]1O[C@@H](n2cnc3c(=S)nc[nH]c32)[C@H](O)[C@@H]1O | inactive | 
25 | CCc1ccccc1 | inactive | 
26 | C=C(C)[C@@H]1CCC2=CCC[C@@H](C)[C@]2(C)C1 | inactive | 
27 | c1ccc(C[n+]2cccc3ccccc32)cc1 | inactive | 
28 | COc1ncnc(NS(=O)(=O)c2ccc(N)cc2)c1OC | inactive | 
29 | CC(C)C(O)(c1ccc(OC(F)(F)F)cc1)c1cncnc1 (stereo not given) | inactive | 
30 | C=C(C)CCCC(C)CCO (stereo not given) | inactive | 
31 | FC(F)(F)c1ccccc1Cl | inactive | 
32 | CCCCCC[C@@H](O)C/C=C\CCCCCCCC(=O)OCC(O)CO (stereo not given in full) | inactive | 
33 | CC(C)(c1ccccc1)c1ccccc1 | inactive | 
34 | c1csc(SSc2cccs2)c1 | 9.69 µM (active) | 
35 | CC(=O)Nc1cc(S(=O)(=O)O)cc2cc(S(=O)(=O)O)c(N=Nc3ccccc3)c(O)c12 | inactive | 
36 | CCCCCCCC/C=C\CCCCCCCCO | inactive | 
37 | CO[C@]1(NC(=O)CSC(F)F)C(=O)N2C(C(=O)O)=C(CSc3nnnn3CCO)CO[C@H]21 | inactive | 
38 | C=Cc1ccc(S(=O)(=O)O)cc1 | inactive | 
39 | O=c1[nH]ncc2ccccc12 | inactive | 
40 | Cc1cc(=O)c2c(O)c3c(O)cc(=O)c4c3c3c(cc(O)c1c23)C(C)(C)C=4O |  | -5.37% [at 19 µM]
